In PubChem BioAssay AID2690 (NMMLSC, 2010):
Screen size: about 330,000 compounds; about 590 (0.18%) were called active. The sample as a whole holds a higher share of actives than the screen did. Values without a mark were called inactive.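 The calls were made as follows: active = superoxide response under a set limit, about three screen SD below normal (cut at about 65% in these data); inactive = the rest.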

Assay: yeast aging ROS inhibitors as calorie-restriction mimetics – HTS, primary screen (AID 2690);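 also: yeast aged for seven days with compound at 30 °C before DHE staining; 100% = average MFI of all compound-treated wells on the plate with controls excluded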
Details: S. cerevisiae aged cells, superoxide DHE fluorescence; at 10 µM; hits give low values
For `CNCC[C@H](Oc1ccc(C(F)(F)F)cc1)c1ccccc1`, the superoxide response (% of plate mean) was 88.9%.
In the case of `CN1CCN(C(=S)SCC(=O)Nc2ccc(Cl)cc2C(=O)c2ccccc2)CC1`, the superoxide response (% of plate mean) is reported as 63.3% (active).
Molecule `O=C(COC(=O)c1ccccc1)Nc1ccc(Cl)cc1C(=O)c1ccccc1` has a superoxide response (% of plate mean) of 104%.
`O=C(CCNS(=O)(=O)c1ccccc1)Nc1ccc(Cl)cc1C(=O)c1ccccc1` gave a superoxide response (% of plate mean) of 83.2%.
`Cc1cc(C)cc(NC(=S)NC2CC3CCCC(C2)N3Cc2cccs2)c1` (stereo not given) gave a superoxide response (% of plate mean) of 101%.
